From PubChem BioAssay (NCATS) come the findings set out here.

One test deals with CRL-7250. In words: Cytotoxic Profiling of Annotated Libraries Using Quantitative High-Throughput Screening (AID 1296008). The note with it: Five cell lines viability, CellTiter-Glo ATP luminescence, 48-72 h; max response: stronger effect = lower value. The method in brief: (§1)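 Cells exposed to compounds for 48 or 72 hr at 37 degrees Celsius. Viability read as ATP-coupled luminescence with CellTiter-Glo after 10 min at room temperature.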
(In general: ATP-based viability assays read luminescence as a measure of living cells.)

In a further test the test system is HEK293. Described as above. The note with it: Five cell lines viability, CellTiter-Glo ATP luminescence, 48-72 h; max response: stronger effect = lower value. The procedure, abridged:
as §1

For test [1], the system named is HaCat. Described as above. The note with it: Five cell lines viability, CellTiter-Glo ATP luminescence, 48-72 h; max response: stronger effect = lower value. The method in brief:
as §1

In a further test the test system is KB-3-1. The test is described as above. The note with it: Five cell lines viability, CellTiter-Glo ATP luminescence, 48-72 h; max response: stronger effect = lower value. The method in brief:
as §1

The subject of the next test is NIH3T3. Described as above. The note with it: Five cell lines viability, CellTiter-Glo ATP luminescence, 48-72 h; max response: stronger effect = lower value. The method in brief: as §1
For a further test, the system named is MCC-13. In words: qHTS assay to identify novel small-molecules to repurpose for Merkel cell carcinoma treatment (AID 1296009). The note with it: MCC and control cell lines, CellTiter-Glo viability, 72 h; series mostly up to 46 µM. The procedure, abridged:
(§2)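 CellTiter-Glo luminescence after 72 hr compound exposure at 37 degree celsius gave cell viability. Libraries NPC and MIPE were run as 8- and 11-point dose responses; RLUs normalized to DMSO (negative) and no-cell (cytotoxicity) controls.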
A general note: Quantitative high-throughput screening tests each substance at several concentrations.

For another test, the system named is MCC-26. Described as above. The note with it: MCC and control cell lines, CellTiter-Glo viability, 72 h; series mostly up to 46 µM. The procedure, abridged: as §2
For another test, the system named is MKL-1. Described as above. The note with it: MCC and control cell lines, CellTiter-Glo viability, 72 h; series mostly up to 46 µM. The procedure, abridged:
as §2

Test [2] relates to HACAT. The description is as above. The note with it: MCC and control cell lines, CellTiter-Glo viability, 72 h; at 44.8 µM (top of the series) unless noted. The procedure, abridged:
as §2

The next test has as its system HEK293T. Described as above. The note with it: MCC and control cell lines, CellTiter-Glo viability, 72 h; at 44.8 µM (top of the series) unless noted. The procedure, abridged:
as §2

Where “and” joins values, the source holds several entries; their conditions need not be identical. Identical values can stand only once. Records with an inconclusive call do not appear. Values without a mark were called inactive. Calls of active or inactive are those of the source. Calls follow the shape of the dose curve; as a rule, active = well fitted inhibition curve with a large enough effect; inconclusive = small, poorly fitted or top-dose-only effect; inactive = flat fitted curve, though single readings scatter. Numbered stars: 1 amine (or outer) side, 2 acyl side, 3 side chain; on linkers, the order of the positions; unused ones are H or OH. Bridge positions count the residues as written; N and C are the ends. Square brackets hold non-standard residues; d marks the D form. Peptide text beside a SMILES is read from it. I, II: the chains in the order shown. Actinocin(9to1) = Cc1c2oc3c(C)ccc(C(=O)[*:1])c3nc-2c(C(=O)[*:2])c(N)c1=O; NMeV = CN[C@H](C(=O)O)C(C)C; Sar = CNCC(=O)O
% is scaled to controls: 0 for no effect and ±100 for the full control effect; potency is read from the fitted curve at half-maximal effect.
Also: nearly all actives have a fitted effect of over 60% in size.

For `CN(C)CC/C=C1/c2ccccc2COc2ccc(CC(=O)O)cc21`, the max response in the test with CRL-7250 is 2.78%; in the test on HEK293, 1.17%; with HaCat [1] it was -4.81%; in the test with KB-3-1, -7.2%; in the test on NIH3T3 it was -1.64%. In addition, the Potency entry in the test on MCC-13, in the test with MCC-26 and in the test on MKL-1 was “inactive” throughout.
On to `CCCN1CCCC[C@H]1C(=O)Nc1c(C)cccc1C`, for which the max response is -6.22% in the test on CRL-7250, -0.54% in the test on HEK293, -10% in the test on KB-3-1 and -2.9% in the test on NIH3T3. For the same molecule, the call with HaCat [1] and in the test on HACAT [2] was inactive. Besides, the Potency result with MCC-13, in the test on MCC-26 and in the test with MKL-1 was “inactive” throughout.
Take `O=c1ccc2ccccc2o1`: the molecule was classed as inactive in the test on CRL-7250, in the test on HEK293, with NIH3T3 and with HEK293T. In addition, the values for the max response in the test on HaCat [1] and in the test on KB-3-1 were -0.31% and -9.75%, respectively. The Potency entry in the test on MCC-13, in the test on MCC-26 and in the test on MKL-1 was “inactive” in each case.
Take `CNC(=O)CN(CCN(CCN(CC(=O)[O-])CC(=O)NC)CC(=O)[O-])CC(=O)[O-].O.[Gd+3]`: the molecule was called inactive with CRL-7250, in the test with HEK293 and in the test with HEK293T. Further, the max response in the test on HaCat [1] is -1.56%; in the test on KB-3-1, -5.37% and -4.64%; in the test with NIH3T3 it was -1.76%. Also, the Potency entry in the test with MCC-13, with MCC-26 and in the test on MKL-1 was “inactive” throughout.
In the case of `CCOc1ccc(NC(=O)CC(C)O)cc1` (centres undefined), the max response in the test with CRL-7250 was -0.463%; in the test with HEK293, 2.44%; with HaCat [1], -5.23%; in the test with KB-3-1, -22.8%; in the test with NIH3T3 it was 4.45%. For the same molecule, the Potency entry with MCC-13, with MCC-26 and in the test on MKL-1 was “inactive” each time.
For the molecule `CCOC(=O)COc1ccc2c(C)c(CCN(CC)CC)c(=O)oc2c1Cl`, the Potency in the test on CRL-7250 is 29.9 µM (active). Moreover, the outcome with HEK293 and in the test with HEK293T was inactive. The max response in the test with HaCat [1] was -12.1%; in the test with KB-3-1, 7.91%; in the test on NIH3T3 it was 1.29%. In addition, the Potency result with MCC-13 and with MCC-26 was “inactive” each time.
`CC(C)n1nc(-c2cc3cc(O)ccc3[nH]2)c2c(N)ncnc21`: the Potency in the test with CRL-7250 is 376 nM (active) and 461 nM (active); in the test with HEK293 it was 1.33 µM (active) and 1.46 µM (active); in the test on HaCat [1] it was 23.1 µM (active); in the test on KB-3-1, 1.3 µM (active); with NIH3T3, 2.37 µM (active) and 1.16 µM (active); in the test on MCC-13, 16.8 µM (active). Moreover, the Potency in the test with MCC-26 is 11.9 µM (active); in the test with MKL-1 it was 10.6 µM (active).
Turning to `C[C@]12C=CC(=O)C=C1[C@@H](F)C[C@@H]1[C@@H]2[C@@H](O)C[C@@]2(C)[C@H]1CC[C@]2(O)C(=O)CO`, the max response with CRL-7250 is 1.95%; in the test on HEK293 it was -9.41%; in the test on HaCat [1], -4.4%; with KB-3-1 it was 8% and -2.32%; in the test with NIH3T3, -3.51%. The Potency entry in the test with MCC-13, in the test on MCC-26 and in the test on MKL-1 was “inactive” in each case.
Regarding `C[C@]12CCC(=O)C=C1CC[C@H]1[C@@H]3CC[C@](O)(C(=O)CO)[C@@]3(C)C[C@H](O)[C@@]12F`, the max response in the test on CRL-7250 is -14.8%; in the test with HEK293 it was -5.58%; in the test on HaCat [1] it was -3.35%; in the test on KB-3-1, 18.3% and -1.2%. In the test with NIH3T3, the molecule was called inactive. Also, the Potency result with MCC-13, with MCC-26 and with MKL-1 was “inactive” each time.
For `NC[C@H]1O[C@H](O[C@H]2[C@H](O)[C@@H](O[C@H]3O[C@H](CO)[C@@H](O)[C@H](N)[C@H]3O)[C@H](N)C[C@@H]2N)[C@H](N)[C@@H](O)[C@@H]1O`, the max response is -9.82% with CRL-7250; -0.173% with HEK293; -1.35% and -3.36% in the test with KB-3-1; 1.61% with NIH3T3. For the same molecule, the molecule was classed as inactive with HaCat [1]. In the test on HACAT [2], the outcome is “inactive [at 17.4 µM]”. Besides, the Potency entry in the test on MCC-13, in the test with MCC-26 and with MKL-1 was “inactive” each time.
Regarding `CCCCCCCCCCCCCCCC[N+](C)(C)CC`, the Potency in the test with CRL-7250 is 6.68 µM (active); in the test on HEK293, 2.99 µM (active); in the test on HaCat [1], 5.96 µM (active); in the test on MKL-1 it was 0.119 µM (active).
For the molecule `CC(C)COC(=O)c1ccc(N)cc1`, the max response is 2.7% in the test with CRL-7250, -1.38% in the test with HEK293, 12.1% with KB-3-1 and 3.91% in the test on NIH3T3. Moreover, the molecule was called inactive in the test with HaCat [1] and in the test with HACAT [2]. Besides, the Potency entry in the test with MCC-13, in the test on MCC-26 and in the test on MKL-1 was “inactive” throughout.
Turning to `CC[N+](CC)(CCNC(=O)C(=O)NCC[N+](CC)(CC)Cc1ccccc1Cl)Cc1ccccc1Cl`, the result in the test on CRL-7250 was inactive. Also, the max response is 2.37% in the test with HEK293, -1.93% in the test on HaCat [1], -5.89% with KB-3-1 and 3.32% in the test on NIH3T3. The Potency result in the test with MCC-13, in the test with MCC-26 and with MKL-1 was “inactive” in each case.
As for `OCc1ccccc1O`, the max response in the test with CRL-7250 was 2.81%; in the test on HaCat [1], -18.5%; with KB-3-1, -3.85%; in the test on NIH3T3 it was 3.42%. For the same molecule, the result in the test on HEK293 and with HEK293T was inactive. The Potency result in the test with MCC-13, with MCC-26 and with MKL-1 was “inactive” throughout.
As for `COC(=O)C1=C(C)NC(C)=C(C(=O)O[C@@H]2CCCN(Cc3ccccc3)C2)[C@@H]1c1cccc([N+](=O)[O-])c1`, the Potency in the test on CRL-7250 was 15 µM (active); with HEK293 it was 11.9 µM (active) and 8.2 µM (active). For the same molecule, the max response in the test with HaCat [1] was -9.72%; in the test with KB-3-1, 7.74%; with NIH3T3, -11.8% and -29.4%. Further, the Potency result in the test on MCC-13, in the test with MCC-26 and in the test with MKL-1 was “inactive” in each case.
For `CCn1cc(C(=O)O)c(=O)c2cnc(N3CCCC3)nc21`, the max response was 4.85% in the test with CRL-7250; 1.04% in the test on HEK293; -10.2% in the test with HaCat [1]; 8.93% in the test on KB-3-1; -2.06% in the test on NIH3T3. The activity change, negative = cytotoxicity in the test with MCC-13 is 5.05% [at 9.22 µM]; in the test with MCC-26, -5.4% [at 9.22 µM]; in the test on MKL-1, 1.32% [at 9.22 µM].
Regarding `CCCCC(CC)CN=C(N)NC(N)=NCCCCCCN=C(N)NC(N)=NCC(CC)CCCC` (centres undefined), the Potency is 7.5 µM (active) in the test on CRL-7250; 2.99 µM (active) in the test with HEK293; 6.68 µM (active) in the test on HaCat [1]; 10.6 µM (active) in the test with MCC-13; 1.33 µM (active) in the test with MKL-1.
Turning to `NC[C@H]1O[C@H](O[C@H]2[C@H](O[C@@H]3O[C@H](CO)[C@@H](O)[C@H]3O)C(O)[C@H](N)C[C@@H]2N)[C@H](N)[C@@H](O)[C@@H]1O` (some centres undefined), the max response is -0.227% in the test with CRL-7250, 0.11% with HEK293, -0.678% in the test on HaCat [1] and -2.19% with KB-3-1. Further, the call in the test with NIH3T3 was inactive. The activity change, negative = cytotoxicity was 8.98% [at 9.22 µM] with MCC-13, 5.57% [at 9.22 µM] with MCC-26 and 2.77% [at 9.22 µM] in the test on MKL-1.
Turning to `Cc1c2oc3c(C)ccc(C(=O)N[C@@H]4C(=O)N[C@H](C(C)C)C(=O)N5CCC[C@H]5C(=O)N(C)CC(=O)N(C)[C@@H](C(C)C)C(=O)O[C@@H]4C)c3nc-2c(C(=O)N[C@@H]2C(=O)N[C@H](C(C)C)C(=O)N3CCC[C@H]3C(=O)N(C)CC(=O)N(C)[C@@H](C(C)C)C(=O)O[C@@H]2C)c(N)c1=O` (I: T[dV]P[Sar][NMeV] / II: T[dV]P[Sar][NMeV]; ester I:1-I:C, II:1-II:C; linker I:N-II:N via Actinocin(9to1)), the Potency is 0.0042 µM (active) in the test on CRL-7250; 0.0021 µM (active) in the test on HEK293; 0.0188 µM (active) with HaCat [1]; 0.0206 µM (active) in the test with KB-3-1; 0.0335 µM (active) in the test with MCC-13; 0.0211 µM (active) with MCC-26.
